The record followed here is PubChem BioAssay (EPA / NIEHS).

SMILES strings stand for the structures. Inconclusive results are not listed. The source made the active and inactive calls. The calls were made as follows: active = hit-call score of the fitted dose curve at least 0.9, where 1 is the maximum; inconclusive = response in the unintended direction; inactive = score below 0.9.

Assay [1] concerns the target human Protein Tyrosine Phosphatase Non-receptor Type 6 (PTPN6), PTPN6 (gene 5777) (UniProt P29350). Put plainly: NVS_ENZ_hPTPN6: NovaScreen (NVS) Enzymatic Assay for human Protein Tyrosine Phosphatase Non-receptor Type 6 (PTPN6) (AID 2283210). The essentials: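 Cell-free assay with recombinant PTPN6 expressed in SF9 cells, fluorescent substrate, product separated from substrate by electrophoretic mobility shift; read 1.33 hours after dosing. Primary screen in duplicate at 25 uM, actives retested in concentration series; DMSO baseline.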

In assay [2] the target is human Phosphatase and Tensin Homolog (PTEN), PTEN (gene 5728) (UniProt P60484). Put plainly: NVS_ENZ_hPTEN: NovaScreen (NVS) Enzymatic Assay for human Phosphatase and Tensin Homolog (PTEN) (AID 2283203). The essentials:
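Cell-free recombinant human PTEN with fluorescent substrate; product separated by electrophoretic mobility shift and read by fluorescence 1 h after dosing. Primary screen in duplicate at 25 uM, actives followed in concentration series versus DMSO.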

Assay [3] has as its target Tyrosine-protein phosphatase non-receptor type 11 (Homo sapiens) (UniProt Q06124). Put plainly: NVS_ENZ_hPTPN11: NovaScreen (NVS) Enzymatic Assay for human Protein Tyrosine Phosphatase Non-receptor Type 11 (PTPN11) (AID 2283202). Put shortly: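 Recombinant human PTPN11 activity on a fluorescent substrate, with substrate/product separated by electrophoretic mobility shift; read 0.5 h after dosing, loss of signal vs DMSO. Duplicate 25 uM screen, then concentration-response up to 50 uM.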

The target in assay [4] is Tyrosine-protein phosphatase non-receptor type 12 (Homo sapiens) (UniProt Q05209). The experiment in a line: NVS_ENZ_hPTPN12: NovaScreen (NVS) Enzymatic Assay for human Protein Tyrosine Phosphatase Non-receptor Type 12 (PTPN12) (AID 2283204). The essentials: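 Single-concentration duplicates (25 uM) preceded singleton concentration-response up to 50 uM for chemicals passing threshold. Cell-free recombinant PTPN12 activity was read 1.33 h after dosing via fluorescence after mobility-shift separation; loss of signal versus DMSO.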
Tyrosine-protein phosphatase non-receptor type 12 (Homo sapiens), sequence (Q05209 whole entry, looked up): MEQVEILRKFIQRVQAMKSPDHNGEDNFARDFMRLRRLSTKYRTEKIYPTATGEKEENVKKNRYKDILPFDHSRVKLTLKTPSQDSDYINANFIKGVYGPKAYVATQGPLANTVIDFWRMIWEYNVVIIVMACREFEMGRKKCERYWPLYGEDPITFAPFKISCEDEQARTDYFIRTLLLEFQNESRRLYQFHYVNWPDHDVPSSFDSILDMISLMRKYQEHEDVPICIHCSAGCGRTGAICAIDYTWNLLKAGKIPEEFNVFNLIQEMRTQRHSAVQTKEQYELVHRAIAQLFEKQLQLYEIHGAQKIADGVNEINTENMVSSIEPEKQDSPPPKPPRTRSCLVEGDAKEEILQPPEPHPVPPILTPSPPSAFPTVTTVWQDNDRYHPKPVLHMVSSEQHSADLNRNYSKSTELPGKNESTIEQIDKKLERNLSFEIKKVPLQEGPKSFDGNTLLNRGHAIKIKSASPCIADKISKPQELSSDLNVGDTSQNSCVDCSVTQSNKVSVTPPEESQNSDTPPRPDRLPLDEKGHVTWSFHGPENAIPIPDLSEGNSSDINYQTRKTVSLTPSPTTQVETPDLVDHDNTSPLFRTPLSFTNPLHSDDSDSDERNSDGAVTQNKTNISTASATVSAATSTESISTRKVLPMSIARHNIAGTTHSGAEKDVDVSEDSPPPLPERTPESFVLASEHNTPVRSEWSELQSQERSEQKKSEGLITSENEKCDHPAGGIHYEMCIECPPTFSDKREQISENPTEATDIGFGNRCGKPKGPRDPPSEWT

Assay [5] deals with human Protein Tyrosine Phosphatase Receptor Type B (PTPRB), PTPRB (gene 5787) (UniProt P23467). The experiment in a line: NVS_ENZ_hPTPRB: NovaScreen (NVS) Enzymatic Assay for human Protein Tyrosine Phosphatase Receptor Type B (PTPRB) (AID 2283211). The essentials: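 Recombinant human PTPRB with a fluorescent substrate, product separated by electrophoretic mobility shift; read 1 h after dosing. Primary screen in duplicate at 25 uM; actives then retested in concentration series; loss of signal versus DMSO.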
human Protein Tyrosine Phosphatase Receptor Type B (PTPRB), PTPRB (gene 5787), sequence (P23467 whole entry, looked up): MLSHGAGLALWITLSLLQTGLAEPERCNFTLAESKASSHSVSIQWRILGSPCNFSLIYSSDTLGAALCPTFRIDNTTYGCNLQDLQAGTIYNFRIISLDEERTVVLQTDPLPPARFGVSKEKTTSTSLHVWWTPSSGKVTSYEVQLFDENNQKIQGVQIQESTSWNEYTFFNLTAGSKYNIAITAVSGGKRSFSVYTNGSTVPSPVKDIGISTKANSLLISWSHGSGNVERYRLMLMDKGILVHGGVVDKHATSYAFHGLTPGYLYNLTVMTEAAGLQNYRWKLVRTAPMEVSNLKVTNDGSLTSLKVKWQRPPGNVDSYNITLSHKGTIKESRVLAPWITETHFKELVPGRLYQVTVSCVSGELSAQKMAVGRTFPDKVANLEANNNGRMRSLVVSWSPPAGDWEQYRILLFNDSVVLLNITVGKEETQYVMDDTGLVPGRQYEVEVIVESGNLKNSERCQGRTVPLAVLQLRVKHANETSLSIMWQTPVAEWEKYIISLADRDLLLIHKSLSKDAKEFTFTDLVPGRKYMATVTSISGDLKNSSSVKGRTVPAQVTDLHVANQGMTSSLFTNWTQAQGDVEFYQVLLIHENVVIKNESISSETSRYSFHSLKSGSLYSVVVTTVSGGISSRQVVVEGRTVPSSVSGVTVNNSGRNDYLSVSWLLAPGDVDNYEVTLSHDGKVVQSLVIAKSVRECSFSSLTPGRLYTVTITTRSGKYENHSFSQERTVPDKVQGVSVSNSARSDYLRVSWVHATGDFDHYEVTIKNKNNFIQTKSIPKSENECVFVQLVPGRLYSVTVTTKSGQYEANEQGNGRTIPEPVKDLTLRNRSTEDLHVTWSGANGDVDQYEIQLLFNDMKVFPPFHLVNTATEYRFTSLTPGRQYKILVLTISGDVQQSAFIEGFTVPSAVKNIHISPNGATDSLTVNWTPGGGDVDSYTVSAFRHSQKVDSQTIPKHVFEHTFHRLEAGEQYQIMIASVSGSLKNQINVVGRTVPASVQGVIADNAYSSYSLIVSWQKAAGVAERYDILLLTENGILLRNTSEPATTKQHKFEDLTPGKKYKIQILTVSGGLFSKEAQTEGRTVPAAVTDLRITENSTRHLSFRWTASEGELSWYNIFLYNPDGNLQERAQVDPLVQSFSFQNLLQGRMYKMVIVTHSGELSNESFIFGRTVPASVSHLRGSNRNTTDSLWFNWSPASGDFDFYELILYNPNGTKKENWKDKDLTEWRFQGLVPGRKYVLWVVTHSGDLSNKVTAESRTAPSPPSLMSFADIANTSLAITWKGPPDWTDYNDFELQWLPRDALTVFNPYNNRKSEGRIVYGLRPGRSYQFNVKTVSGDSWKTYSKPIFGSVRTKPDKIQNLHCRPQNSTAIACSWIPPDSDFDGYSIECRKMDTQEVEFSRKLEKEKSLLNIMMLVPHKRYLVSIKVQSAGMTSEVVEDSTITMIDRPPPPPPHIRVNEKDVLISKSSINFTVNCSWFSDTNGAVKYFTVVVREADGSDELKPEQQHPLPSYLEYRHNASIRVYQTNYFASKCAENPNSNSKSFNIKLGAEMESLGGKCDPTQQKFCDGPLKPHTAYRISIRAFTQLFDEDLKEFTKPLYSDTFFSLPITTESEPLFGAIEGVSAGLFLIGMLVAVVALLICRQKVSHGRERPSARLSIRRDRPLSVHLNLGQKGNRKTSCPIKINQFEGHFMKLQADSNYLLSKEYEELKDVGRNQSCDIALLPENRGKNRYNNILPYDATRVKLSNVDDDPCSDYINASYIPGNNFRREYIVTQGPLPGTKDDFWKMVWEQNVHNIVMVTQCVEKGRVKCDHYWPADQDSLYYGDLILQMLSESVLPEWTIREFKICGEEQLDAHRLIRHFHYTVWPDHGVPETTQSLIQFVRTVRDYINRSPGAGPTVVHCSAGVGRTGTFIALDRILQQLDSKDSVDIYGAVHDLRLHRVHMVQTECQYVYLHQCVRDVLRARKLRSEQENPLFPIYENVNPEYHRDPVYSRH

Assay [6] addresses Tyrosine-protein phosphatase non-receptor type 13 (Homo sapiens) (UniProt Q12923). Put plainly: NVS_ENZ_hPTPN13: NovaScreen (NVS) Enzymatic Assay for human Protein Tyrosine Phosphatase Non-receptor Type 13 (PTPN13) (AID 2283205). The essentials: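 Cell-free assay of recombinant human PTPN13 with a fluorescent substrate, product separated by electrophoretic mobility shift and read 0.5 h after dosing. Primary screen at 25 uM in duplicate, then concentration-response up to 50 uM. Loss of signal fitted against DMSO.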

The target in assay [7] is human Protein Tyrosine Phosphatase Non-receptor Type 9 (PTPN9), PTPN9 (gene 5780) (UniProt P43378). The experiment in a line: NVS_ENZ_hPTPN9: NovaScreen (NVS) Enzymatic Assay for human Protein Tyrosine Phosphatase Non-receptor Type 9 (PTPN9) (AID 2283209). Put shortly:
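Sf9-expressed enzyme in a cell-free assay, fluorescence read 1.33 h after dosing with mobility-shift separation of substrate and product. Tested at 25 uM in duplicate, then up to 50 uM; signal loss versus DMSO.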

The target of assay [8] is Tyrosine-protein phosphatase non-receptor type 14 (Homo sapiens) (UniProt Q15678). Put plainly: NVS_ENZ_hPTPN14: NovaScreen (NVS) Enzymatic Assay for human Protein Tyrosine Phosphatase Non-receptor Type 14 (PTPN14) (AID 2283206). Here is the method: NVS_ENZ_hPTPN14 is a biochemical, single-readout assay that uses extracted gene-proteins in a cell-free assay. Measurements were taken 0.5 hour after chemical dosing in a 384-well plate.NVS_ENZ_hPTPN14 is one of one assay component(s) measured or calculated from the NVS_ENZ_hPTPN14 assay. It is designed to make measurements of enzyme activity, a form of enzyme reporter, as detected with fluorescence intensity signals by Fluorescence and electrophoretic mobility shift technology.Data from the assay component NVS_ENZ_hPTPN14 was analyzed into 1 assay endpoint. This assay endpoint, NVS_ENZ_hPTPN14, was analyzed in the positive analysis fitting direction relative to DMSO as the negative control and baseline of activity. Using a type of enzyme reporter, loss-of-signal activity can be used to understand changes in the enzymatic activity as they relate to the gene PTPN14. Furthermore, this assay endpoint can be referred to as a primary readout, because this assay has produced multiple assay endpoints where this one serves a enzymatic activity function. To generalize the intended target to other relatable targets, this assay endpoint is annotated to the phosphatase intended target family, where the subfamily is non-receptor tyrosine phosphatase. […]

Assay [9] addresses human Protein Tyrosine Phosphatase Non-receptor Type 2 (PTPN2), PTPN2 (gene 5771) (UniProt P17706). Put plainly: NVS_ENZ_hPTPN2: NovaScreen (NVS) Enzymatic Assay for human Protein Tyrosine Phosphatase Non-receptor Type 2 (PTPN2) (AID 2283207). The essentials:
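Cell-free recombinant enzyme with fluorescent substrate, product separated by electrophoretic mobility shift; read 1 h after dosing. Primary screen single concentration (25 uM) in duplicate; actives followed in concentration series; loss of signal versus DMSO.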

Assay [10] concerns the target human Protein Tyrosine Phosphatase Non-receptor Type 4 (PTPN4), PTPN4 (gene 5775) (UniProt P29074). Put plainly: NVS_ENZ_hPTPN4: NovaScreen (NVS) Enzymatic Assay for human Protein Tyrosine Phosphatase Non-receptor Type 4 (PTPN4) (AID 2283208). Put shortly:
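Cell-free assay of PTPN4 expressed in Sf9 cells, using a fluorescent substrate with product separated by mobility shift; read 1.33 h after dosing. Single-point screen at 25 uM, then concentration-response up to 50 uM. Loss of signal relative to DMSO.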

human Protein Tyrosine Phosphatase Non-receptor Type 2 (PTPN2), PTPN2 (gene 5771), sequence (P17706 whole entry, looked up): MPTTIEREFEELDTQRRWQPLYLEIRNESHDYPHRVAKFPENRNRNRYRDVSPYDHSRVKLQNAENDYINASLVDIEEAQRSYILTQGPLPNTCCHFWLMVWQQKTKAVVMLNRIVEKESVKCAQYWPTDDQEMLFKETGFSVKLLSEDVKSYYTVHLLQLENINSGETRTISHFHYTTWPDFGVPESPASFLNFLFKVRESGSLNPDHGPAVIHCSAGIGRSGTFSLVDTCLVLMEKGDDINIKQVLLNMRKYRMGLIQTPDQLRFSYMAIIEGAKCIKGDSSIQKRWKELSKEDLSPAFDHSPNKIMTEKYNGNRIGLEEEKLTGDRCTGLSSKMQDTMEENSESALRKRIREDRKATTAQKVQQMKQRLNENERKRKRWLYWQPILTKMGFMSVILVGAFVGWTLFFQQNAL
Tyrosine-protein phosphatase non-receptor type 11 (Homo sapiens), sequence (Q06124 whole entry, looked up): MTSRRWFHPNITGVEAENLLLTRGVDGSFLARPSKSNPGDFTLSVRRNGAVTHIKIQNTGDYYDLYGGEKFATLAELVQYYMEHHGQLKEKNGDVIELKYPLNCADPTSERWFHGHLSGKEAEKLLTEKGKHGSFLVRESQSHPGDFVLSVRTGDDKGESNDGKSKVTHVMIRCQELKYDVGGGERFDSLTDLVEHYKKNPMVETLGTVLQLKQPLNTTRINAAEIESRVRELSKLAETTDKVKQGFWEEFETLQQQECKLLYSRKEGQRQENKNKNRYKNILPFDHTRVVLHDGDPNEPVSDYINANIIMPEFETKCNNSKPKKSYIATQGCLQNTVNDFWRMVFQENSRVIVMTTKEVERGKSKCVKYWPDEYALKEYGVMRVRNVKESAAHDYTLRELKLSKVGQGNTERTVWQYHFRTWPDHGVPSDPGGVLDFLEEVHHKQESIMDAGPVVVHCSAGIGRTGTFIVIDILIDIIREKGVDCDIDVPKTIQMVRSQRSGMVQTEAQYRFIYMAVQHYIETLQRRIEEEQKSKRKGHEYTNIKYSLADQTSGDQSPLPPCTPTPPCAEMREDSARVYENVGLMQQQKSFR
human Phosphatase and Tensin Homolog (PTEN), PTEN (gene 5728), sequence (P60484 whole entry, looked up): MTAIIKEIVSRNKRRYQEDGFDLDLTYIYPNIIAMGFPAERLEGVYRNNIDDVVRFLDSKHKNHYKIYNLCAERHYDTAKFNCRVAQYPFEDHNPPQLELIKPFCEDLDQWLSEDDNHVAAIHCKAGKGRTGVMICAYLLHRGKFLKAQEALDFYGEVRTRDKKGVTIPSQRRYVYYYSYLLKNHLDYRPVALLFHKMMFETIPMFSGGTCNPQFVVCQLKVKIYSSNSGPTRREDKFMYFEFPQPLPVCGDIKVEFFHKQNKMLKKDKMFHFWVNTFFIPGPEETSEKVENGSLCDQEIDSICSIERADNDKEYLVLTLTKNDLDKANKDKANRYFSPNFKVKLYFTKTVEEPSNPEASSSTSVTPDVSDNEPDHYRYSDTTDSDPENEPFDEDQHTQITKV
human Protein Tyrosine Phosphatase Non-receptor Type 9 (PTPN9), PTPN9 (gene 5780), sequence (P43378 whole entry, looked up): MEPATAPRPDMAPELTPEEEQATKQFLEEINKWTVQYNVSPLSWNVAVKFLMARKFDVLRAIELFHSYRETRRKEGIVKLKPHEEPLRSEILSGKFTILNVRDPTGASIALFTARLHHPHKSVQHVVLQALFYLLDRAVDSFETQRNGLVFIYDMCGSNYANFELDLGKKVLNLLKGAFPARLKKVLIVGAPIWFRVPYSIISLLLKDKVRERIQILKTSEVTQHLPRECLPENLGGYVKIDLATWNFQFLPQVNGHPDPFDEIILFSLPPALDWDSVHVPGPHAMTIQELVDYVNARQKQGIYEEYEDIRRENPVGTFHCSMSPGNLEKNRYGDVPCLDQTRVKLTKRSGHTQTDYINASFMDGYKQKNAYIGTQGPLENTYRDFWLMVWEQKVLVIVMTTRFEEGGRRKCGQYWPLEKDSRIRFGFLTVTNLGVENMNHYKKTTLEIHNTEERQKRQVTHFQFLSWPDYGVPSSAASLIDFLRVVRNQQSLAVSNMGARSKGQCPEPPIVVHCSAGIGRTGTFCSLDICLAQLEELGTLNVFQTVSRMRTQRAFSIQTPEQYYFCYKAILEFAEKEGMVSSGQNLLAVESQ

As a reminder, the AC50 is the concentration at which the activity in the assay is half-maximal. Consider `COc1ccccc1N`, for which the AC50 in assay [1] is 22.6 µM (active).

Turning to `Nc1c(Oc2ccccc2)cc(O)c2c1C(=O)c1ccccc1C2=O`, the molecule was classed as inactive in assay [2].

For `Oc1cc(Cl)c(Cl)cc1Cl`, the result in assay [1] was inactive.

Consider `COCC(=O)N(c1c(C)cccc1C)[C@H](C)C(=O)OC`, for which the molecule was called inactive in [2].

In the case of `COc1nn(C(=O)NS(=O)(=O)c2ccccc2OC(F)(F)F)c(=O)n1C`, the AC50 was 13.3 µM (active) in [3], 9.29 µM (active) in [2], 5.64 µM (active) in assay [4] and 6.08 µM (active) in assay [5].

As to `CCCCCCCCCCCCc1cccc(S(=O)(=O)O)c1`, the AC50 in assay [3] was 22.5 µM (active); in [2] it was 12.9 µM (active); in [4], 12.8 µM (active); in [6], 22.7 µM (active); in [7] it was 5.53 µM (active); in assay [5], 19.2 µM (active).

Turning to `Cc1ccccc1OP(=O)(Oc1ccccc1)Oc1ccccc1`, the AC50 in assay [2] is 44.9 µM (active).

For the molecule `O=C(CBr)c1ccc(O)cc1`, the outcome in [5] was inactive.

For `CC(C)O.CC(C)O.OCCN(CCO)CCO.OCCN(CCO)CCO.[Ti]`, the AC50 is 13.6 µM (active) in assay [3]; 0.493 µM (active) in [2]; 0.00439 µM (active) in assay [4]; 3.51 µM (active) in [6]; 0.00229 µM (active) in assay [8]; 0.00229 µM (active) in [9]. Moreover, in assay [5], the AC50 is 0.00229 µM (active).

As to `CCCCC(CC)COC(=O)Cl` (stereo not given), the AC50 in [2] is 4.14 µM (active).

Consider `CC(C)(COCC1CO1)COCC1CO1` (stereo not given), for which the outcome in assay [2] was inactive.

Regarding `OC(Cc1ccccc1Cl)(Cn1[nH]cnc1=S)C1(Cl)CC1` (stereo not given), the molecule was classed as inactive in assay [2].

Turning to `O=C1c2ccccc2C(=O)C1C(=O)C(c1ccccc1)c1ccc(Cl)cc1` (stereo not given), the AC50 in assay [3] is 9.45 µM (active); in [2], 15.2 µM (active); in assay [4] it was 20 µM (active); in assay [5], 14.7 µM (active).

Take `Cc1cccc(OP(=O)(Oc2cccc(C)c2)Oc2cccc(C)c2)c1`: in assay [2], the molecule was called inactive.

For `N#Cc1cccnc1`, the call in assay [3], in assay [2], in [4], in [9], in assay [10] and in [7] was inactive. For the same molecule, the result in [5] was inactive.

As to `C[C@]12CC[C@@H](O)C[C@@H]1CC[C@@H]1[C@@H]2CC[C@]2(C)C(=O)CC[C@@H]12`, in [2], the result was inactive.

For `CN(C)C(=S)S`, the outcome in assay [2] was inactive.

`CCCCCCCCCCCCOS(=O)(=O)O`: the AC50 in assay [2] is 21.6 µM (active). In [9], the call was inactive.

For the molecule `Clc1cccc(Cl)c1Cl`, the molecule was classed as inactive in assay [2] and in [4].

In the case of `Cc1ccccc1OP(=O)(Oc1ccccc1C)Oc1ccccc1C`, the AC50 in assay [2] is 45.1 µM (active).
